The supplement of paper PMC10646978
± gives the standard deviation.

Assays:
Details in all cases: modulator concentration 10 µM
[1] = test system: RAW-Dual (murine macrophage reporter line); test: NF-kB reporter (SEAP) activity fold change vs agonist alone; higher = enhanced NF-kB activity
Procedure, shortened: (§1)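 Overnight stimulation with a PRR agonist followed pre-incubation for 1 hour at 37 °C with compound at 10 μM final. This was done in RAW-Dual murine macrophage reporter cells seeded at 50 000 per well in 384-well plates. NF-κB (SEAP, QUANTI-Blue absorbance at 620 nm) and IRF (Lucia luciferase, QUANTI-Luc luminescence) were read from the supernatant. Each reporter's fold change relative to the mean agonist-only control on the same plate was averaged over replicate plates.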

[2] = test system: RAW-Dual (murine macrophage reporter line); test: IRF reporter (Lucia luciferase) activity fold change vs agonist alone; higher = enhanced IRF activity
Procedure, shortened: as §1

[3] = test system: RAW-Dual (murine macrophage reporter line); test: viability score (confluency relative to resting cells, overnight) (fraction); higher = more viable, active = viable (0.7 or more)
Procedure, shortened: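 A compound met the cutoff when both of two confluency masks exceeded 70% of resting cells. Those masks were made with IncuCyte software from IncuCyte images of RAW-Dual macrophages treated overnight at 10 μM final. This is the basis of the viability score, which is confluency relative to resting cells.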

[4] = agonist: CpG ODN 1826 0.5 ug/mL

SMILES	NF-kB reporter [1, 4]	NF-kB reporter ([1]; agonist: LPS 0.1 ug/mL)	NF-kB reporter ([1]; agonist: MPLA […])	IRF reporter ([2]; agonist: 3'3'-cGAMP 10 ug/mL)	IRF reporter ([2]; agonist: LPS 0.1 ug/mL)	IRF reporter ([2]; agonist: MPLA […])	viability score [3]
O=C(NCC1CN(c2ccc(N3CCOCC3=O)cc2)C(=O)O1)c1ccc(Cl)s1 (configuration not stated)	1.36 ± 0.18	1.09 ± 0.41	0.984 ± 0.063	0.898 ± 0.031	1.21 ± 0.43	1.03 ± 0.08	1 (active)
O=C(NC1CCC(F)(F)CC1)c1cc(Br)cs1	1.13 ± 0.064	0.996 ± 0.075	0.984 ± 0.04	0.833 ± 0.051	1.04 ± 0.052	1.03 ± 0.15	0.999 (active)
COc1ccc(C=CC(=O)O)cc1OC	1.03 ± 0.077	1.1 ± 0.059	1 ± 0.022	1.03 ± 0.06	0.954 ± 0.078	0.973 ± 0.095	0.996 (active)
CN1C(=O)C(=NNC(=O)COc2cccc(Br)c2)c2ccccc21	0.895 ± 0.06	0.978 ± 0.082	0.896 ± 0.054	0.954 ± 0.033	1.48 ± 0.16	1.16 ± 0.12	1.01 (active)
CN1CCCC(n2nc(Cc3ccc(Cl)cc3)c3ccccc3c2=O)CC1.Cl (configuration not stated)	0.135 ± 0.008	0.929 ± 0.12	1.42 ± 0.26	1.12 ± 0.14	1.19 ± 0.22	1.35 ± 0.4	0.587 (inactive)
CCC(C)C(=O)OC1CCC=C2C=CC(C)C(CCC3CC(O)CC(=O)O3)C21 (configuration not stated)	0.946 ± 0.11	0.83 ± 0.061	1 ± 0.094	0.941 ± 0.046	1.24 ± 0.23	1.33 ± 0.32	1.05 (active)
CCN1CCCC1CNC(=O)c1cc(S(=O)(=O)CC)c(N)cc1OC (configuration not stated)	1.69 ± 0.23	1.28 ± 0.32	1.23 ± 0.089	0.819 ± 0.032	0.957 ± 0.29	0.808 ± 0.12	0.994 (active)
O=C(O)CCCNC(=O)c1ccccc1C(=O)O	0.896 ± 0.092	0.911 ± 0.067	0.952 ± 0.093	1.04 ± 0.043	1.3 ± 0.14	1.41 ± 0.21	1.03 (active)
COc1ccc2cc(Br)ccc2c1CC(N)=O	1.09 ± 0.086	1.07 ± 0.12	1.04 ± 0.046	0.89 ± 0.13	1.07 ± 0.072	0.961 ± 0.14	0.968 (active)
CCC(=O)Nc1cccc(NC(=O)c2ccc(F)cc2)c1	0.852 ± 0.066	0.906 ± 0.12	0.977 ± 0.092	0.99 ± 0.05	1.32 ± 0.092	1.39 ± 0.17	0.997 (active)
CN(C)CCCN1c2ccccc2Sc2ccc(Cl)cc21 [Prestw-64]	0.227 ± 0.066	1.1 ± 0.059	1.94 ± 0.12	0.71 ± 0.037	2.26 ± 0.33	2.24 ± 0.35	0.634 (inactive)
COc1ccc(Nc2nc(N3CCCCC3)c3cnn(C)c3n2)cc1	0.753 ± 0.043	1.23 ± 0.096	1.08 ± 0.048	0.388 ± 0.02	0.967 ± 0.097	1.23 ± 0.12	0.969 (active)
Oc1c(Cl)cc(Cl)cc1Sc1cc(Cl)cc(Cl)c1O	1.18 ± 0.11	0.917 ± 0.061	3.21 ± 0.07	0.564 ± 0.031	1.03 ± 0.16	1.1 ± 0.21	0.441 (inactive)
O=C(C=Cc1cccnc1)c1cc2ccc1CCc1ccc(cc1)CC2	1.03 ± 0.058	0.76 ± 0.071	0.752 ± 0.05	0.639 ± 0.023	0.998 ± 0.063	1.03 ± 0.35	1.01 (active)
CCN(CC)CCOC(=O)c1ccc(N)cc1Cl.Cl	1.06 ± 0.094	0.971 ± 0.048	1.04 ± 0.038	0.957 ± 0.087	1.01 ± 0.089	0.897 ± 0.077	0.999 (active)
Cc1ccc(OCCCOc2cccc3cccnc23)c(Cl)c1	0.808 ± 0.076	1.02 ± 0.056	0.877 ± 0.057	0.947 ± 0.077	1.32 ± 0.14	1.05 ± 0.076	1.01 (active)
CC(C)c1nc(CN(C)C(=O)N[C@H](C(=O)N[C@@H](Cc2ccccc2)C[C@H](O)[C@H](Cc2ccccc2)NC(=O)OCc2cncs2)C(C)C)cs1	0.57 ± 0.047	0.468 ± 0.036	0.8 ± 0.053	1.04 ± 0.14	0.993 ± 0.049	0.92 ± 0.096	1 (active)
CC(N)C12CC3CC(CC(C3)C1)C2.Cl (configuration not stated)	0.598 ± 0.14	1.07 ± 0.12	1.04 ± 0.068	0.919 ± 0.033	0.899 ± 0.1	0.966 ± 0.27	0.543 (inactive)
CCOc1ccc(S(=O)(=O)N2C3CCC2CC(S(=O)(=O)c2ccccc2)C3)cc1 (configuration not stated)	0.976 ± 0.06	1.05 ± 0.098	0.968 ± 0.053	0.977 ± 0.044	1.25 ± 0.2	1.25 ± 0.29	0.978 (active)
Cl.O=C1Cc2cc(CCN3CCN(c4nsc5ccccc45)CC3)c(Cl)cc2N1	0.0947 ± 0.013	1.06 ± 0.24	0.85 ± 0.059	0.646 ± 0.027	1.24 ± 0.24	1.01 ± 0.076	0.983 (active)
CN1CCN(CC(=O)N2c3ccccc3C(=O)Nc3cccnc32)CC1.Cl.Cl	1.49 ± 0.35	1.03 ± 0.1	1.15 ± 0.077	0.96 ± 0.036	1.08 ± 0.12	1.06 ± 0.15	0.984 (active)
CC(=O)Nc1ccc(NC(=S)NC(=O)C=Cc2ccc(Cl)cc2Cl)cc1	0.64 ± 0.05	0.741 ± 0.059	0.933 ± 0.095	0.428 ± 0.031	1.33 ± 0.12	1.3 ± 0.22	1 (active)
CN1CCC(OC(c2ccccc2)c2ccccc2)CC1.Cl	0.827 ± 0.31	1.17 ± 0.061	1.22 ± 0.087	0.638 ± 0.025	0.967 ± 0.19	1.08 ± 0.1	0.992 (active)
O=C(CCCN1CCC(O)(c2ccc(Br)cc2)CC1)c1ccc(F)cc1 [Prestw-509]	0.892 ± 0.15	1.12 ± 0.14	1.04 ± 0.13	0.925 ± 0.024	1.01 ± 0.16	1.16 ± 0.13	0.998 (active)
CC1=C(C(=O)OCC2CCCO2)C(c2ccc([N+](=O)[O-])cc2)C2=C(CC(C)(C)CC2=O)N1 (configuration not stated)	1.16 ± 0.19	0.887 ± 0.08	0.848 ± 0.078	0.553 ± 0.02	1.04 ± 0.23	0.984 ± 0.11	0.995 (active)
Cc1cc(CCNC(=O)c2nc3ccccc3s2)nn1C	1.1 ± 0.062	0.978 ± 0.12	0.978 ± 0.053	0.953 ± 0.052	1.02 ± 0.048	0.943 ± 0.29	1 (active)
